Bioassay records from PubChem.
In the library only some 2.6% were active in any assay of this set; here they are far more common.
PfM18AAP inh: blocks P. falciparum M18 aspartyl aminopeptidase | recombinant PfM18AAP, H-Glu-NHMec fluorogenic cleavage | inhibition, % at 7.35 µM | 1.2% of 290,000 active;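 active means inhibition above the campaign mean inhibition over all tested compounds plus 3 SD, cut at about 28% in these data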
Granule exo inh: blocks lytic granule exocytosis | inhibition, % at 10 µM | 0.66% of 360,000 active | TALL-104 LAMP-1 surface exposure, flow cytometry; cells stimulated with thapsigargin and PMA | AID 651702;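 active means inhibition above about 55%, limit read from the data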
ABHD5 PLIN5 PPI: blocks binding of human ABHD5 to perilipin-5; Split G. princeps luciferase complementation, luminescence, 4 h; inhibition, % at 4 µM; 0.78% of 360,000 active; AID 602281;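 active means inhibition above the mean inhibition across every tested compound plus 3 SD, cut at about 22% in these data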
Target sequence (Q00G26 whole entry, looked up): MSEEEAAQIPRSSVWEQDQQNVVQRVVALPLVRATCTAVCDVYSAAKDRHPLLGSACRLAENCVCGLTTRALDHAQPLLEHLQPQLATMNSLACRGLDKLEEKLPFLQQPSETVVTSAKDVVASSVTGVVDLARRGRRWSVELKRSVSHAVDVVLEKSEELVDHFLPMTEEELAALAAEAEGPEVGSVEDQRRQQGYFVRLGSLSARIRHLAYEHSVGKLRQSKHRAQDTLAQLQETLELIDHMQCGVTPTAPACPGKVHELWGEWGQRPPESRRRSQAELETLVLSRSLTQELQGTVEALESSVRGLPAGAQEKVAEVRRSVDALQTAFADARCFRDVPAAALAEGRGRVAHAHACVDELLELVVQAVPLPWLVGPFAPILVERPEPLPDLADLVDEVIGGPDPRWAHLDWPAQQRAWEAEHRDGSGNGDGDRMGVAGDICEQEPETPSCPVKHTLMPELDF
Target sequence (Q8WTS1 whole entry, looked up): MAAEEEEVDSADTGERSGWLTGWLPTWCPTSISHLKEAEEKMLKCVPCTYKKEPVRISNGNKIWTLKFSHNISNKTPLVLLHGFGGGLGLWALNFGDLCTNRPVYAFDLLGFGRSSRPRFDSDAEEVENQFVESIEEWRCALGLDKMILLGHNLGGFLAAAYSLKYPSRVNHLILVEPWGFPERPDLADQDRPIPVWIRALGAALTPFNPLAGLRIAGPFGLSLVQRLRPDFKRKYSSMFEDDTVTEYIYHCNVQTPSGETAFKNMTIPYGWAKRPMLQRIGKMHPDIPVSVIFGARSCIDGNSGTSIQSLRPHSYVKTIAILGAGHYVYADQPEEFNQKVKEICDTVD
Platelet DG rel: platelet dense granule release activity; human platelet-rich plasma, SFLLRN dense granule ATP release, luminescence; AID 1663; inhibition, %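 (compounds screened at 7.5 µM in platelet-rich plasma)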; 0.22% of 300,000 active;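 active means mean replicate score, as percent of positive control, at or above 50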
Rce1 inhib: blocks yeast Ras-converting enzyme; Q03530; yeast membranes, quenched prenylated peptide cleavage fluorescence; calls only; 0.27% of 290,000 active; AID 2563;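 active means fall in fluorescence gain of 50% or more versus controls, with final raw signal at or below 3038400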
Hits are given with their value; i = inactive; nt = no result shown; + = active, no number.

SMILES	PfM18AAP inh	Granule exo inh	ABHD5 PLIN5 PPI	Platelet DG rel	Rce1 inhib
O=C(COc1ccccc1C(=O)NCc1ccccn1)Nc1ccc(Br)cc1	i	i	i	i	i
O=C(NC(=S)NNC(=O)c1ccc(Cl)cc1Cl)c1cccnc1	38	i	i	i	i
Cn1cc(S(=O)(=O)N2CCCC2)cc1C(=O)N1CCN(c2cccc(Cl)c2)CC1	i	i	i	59.5	i
O=C(O)c1cccc(N/N=C/c2cn(-c3ccccc3)nc2-c2cccs2)c1	31	i	i	i	i
Cc1nc2sccn2c(=O)c1S(=O)(=O)N1CCN(c2ccccc2)CC1	i	i	i	i	i
Cc1ccc(S(=O)(=O)/N=C(\c2ccc(F)cc2)n2c(C)nc3ccccc32)cc1	i	i	i	51.7	i
Nc1c(/C=C2/C=CC(=O)C(O)=C2)c(=O)nc2sc(CC(=O)N3CCCCC3)nn12	63.7	i	i	i	i
COc1ccc(N2CCCC2)c(NC(=O)COc2ccccc2Cl)c1	i	i	i	i	i
O=C(NCc1n[nH]c(=S)n1-c1cccc(Cl)c1)c1cccs1	i	i	i	i	i
O=C(C[n+]1ccc(C(=O)N/N=C/c2ccc(OCc3ccccc3)cc2)cc1)c1ccccc1	i	i	26	i	i
CCC(=O)N(CC)C1=C(O)c2ccccc2C(=O)C1=O	i	92	i	i	i
O=C1CC(=O)c2c1cccc2[N+](=O)[O-]	33.9	nt	nt	nt	nt
N#Cc1c(N)nc(Sc2ccc(Cl)cc2)c(C#N)c1-c1ccccc1Cl	i	79	i	i	i
COc1ccc(/C=N/NC(=O)c2cccnc2)cc1COc1ccc([N+](=O)[O-])cc1	i	61.1	i	i	i
CC(=O)OCCCNc1cc(SCc2ccco2)c2nonc2c1[N+](=O)[O-]	i	i	i	i	i
O=S(=O)(c1ccc(Cl)cc1)c1nc(-c2ccco2)oc1N1CCOCC1	i	i	i	i	i
N#CC(C#N)=C1NC(N)=C(C#N)C(c2ccccc2)=C1C#N	i	i	i	i	+
Cn1c(=O)n(C)c2cc(S(=O)(=O)NCc3ccccc3)ccc21	i	i	i	52	i
COc1cc(/C=N/NC(=O)c2cccnc2)ccc1OC(=O)c1ccc([N+](=O)[O-])cc1	i	76.0	i	i	i
C=C[C@@]1(C)CC(=O)[C@]2(O)[C@@]3(C)[C@@H](O)CCC(C)(C)[C@@H]3[C@H](O)[C@H](OC(C)=O)[C@@]2(C)O1	nt	i	i	89.6	i
CC(=O)NC1(C(Cl)(Cl)Cl)Oc2ccccc2O1	i	i	i	i	i
C/C(CC(=O)NC1CCCC1)=N\NC(=O)Cc1cccs1	i	i	63	i	i
CCCCCCC(=O)NNC(=O)c1c(O)c2ccccc2n(CCC)c1=O	i	i	i	i	i
Cc1ccc(NC(=O)CSc2nc(O)cc(=O)n2-c2ccc(C)cc2)cc1	i	i	i	i	i
CCOC(=O)c1cc2c(=O)n3ccccc3nc2n(Cc2ccco2)c1=NC(=O)c1cccnc1	i	i	i	i	i
SMILES	PfM18AAP inh	Granule exo inh	ABHD5 PLIN5 PPI	Platelet DG rel	Rce1 inhib
O=C(c1cc(-c2ccccc2)nc2ccccc12)N1CCN(c2ccccn2)CC1	i	i	i	i	+
COc1ccc(CCNC(=O)c2cnn(-c3ccc(C)c(C)c3)c2NC(=O)c2ccco2)cc1OC	i	i	i	i	i
CCc1ccc(-n2c(=O)c3ccccc3n3c(=S)[nH]nc23)cc1	i	i	i	i	i
CC[n+]1c(C=C2C=C(C)OC(C)=C2)sc2ccccc21	i	i	i	i	i
N#CC1=C(N)SC(N)=C(C#N)C1C1C=CCCC1 (configuration not stated)	i	i	i	i	i
CC(=O)N[C@@H](Cc1c[nH]c2ccccc12)C(=O)OCC(=O)Nc1ccc2c(c1)OCO2	nt	i	i	nt	nt
Cn1c(=O)n(C)c2cc(S(=O)(=O)NCc3ccco3)ccc21	i	i	i	i	i
NS(=O)(=O)c1ccc(CCNC(=O)C2COc3ccccc3O2)cc1 (configuration not stated)	i	i	i	i	i
O=C(/C=C/c1ccccc1Cl)Nc1cccnc1	i	i	i	i	i
COc1ccc(CC(=O)NNC(=O)c2cnccn2)cc1	29.0	i	i	i	i
COc1ccc(-c2cc3nc(C)n(N)c(=O)c3s2)cc1	i	i	i	87	i
COc1ccc(NC(=O)CCS(=O)(=O)c2ccc3nc(C)sc3c2)cc1OC	i	i	i	74	i
CN(C)c1ccc(/C=N/NC(=O)CNC(=O)c2ccco2)cc1	i	i	i	i	+
Cc1ccc(-c2nc(SC(C)C(=O)N3CCOCC3)n[nH]2)cc1 (configuration not stated)	i	i	i	61	i
COC(=O)c1sc(NC(=O)C2CCCO2)c(C(=O)OC)c1C (configuration not stated)	i	i	i	i	i
Cc1c(N2C(=O)/C(=C\c3ccc(N(C)C)cc3)N(C)C2=S)c(=O)n(-c2ccccc2)n1C	i	i	22	nt	nt
CC(C)Cn1c(-c2nn(C)cc2Cl)n[nH]c1=S	i	i	i	i	nt
COc1ccc(NC(=S)Nc2ccc3nccnc3c2)cc1	i	i	i	i	i
O=C(NCCc1ccc(Cl)cc1)C1CCCN1C(=O)Nc1ccc(F)cc1 (configuration not stated)	i	i	i	i	i
CCOC(=O)C1(Cc2cccc(OC)c2)CCN(CC=C(C)C)CC1	i	i	i	57.4	i
COc1cc(/C=N/n2c(COc3ccccc3)n[nH]c2=S)cc(Br)c1O	31	i	i	i	i
COc1ccc(OC)c(N/C=C/C(=O)c2ccccc2)c1	i	i	i	83.2	i
CCOc1ccc2nc(NC(=O)c3ccco3)sc2c1	i	i	i	50	i
O=C(O)CNc1ccccc1C(=O)O	i	i	i	i	+
CCCCNC(=O)Nc1ncn[nH]1	29.0	i	i	i	i
SMILES	PfM18AAP inh	Granule exo inh	ABHD5 PLIN5 PPI	Platelet DG rel	Rce1 inhib
Cn1c(=O)[nH]c(=O)c2c1nc(N/N=C/C(Br)=C/c1ccccc1)n2CCO	30	i	i	i	nt
COc1cccc(/C=N/n2c(COc3ccccc3)n[nH]c2=S)c1O	i	i	i	i	i
CCc1noc(C)c1C(=O)Nc1cc(C(F)(F)F)ccc1-n1cncn1	nt	i	i	i	i
O=C(Nc1ccccn1)c1cc(-c2cccnc2)nc2ccc(Br)cc12	i	i	i	i	i
COc1cccc(/C=C/C(=O)c2c(O)cc(C)oc2=O)c1O	i	i	i	i	i
CC#CCN(CC#CC)S(=O)(=O)c1ccc(-n2cnnn2)c(OC)c1	i	i	i	i	i
O=c1c(-c2nnc(SCc3ccc(Cl)c(Cl)c3)o2)cccn1Cc1ccccc1	i	i	i	i	+
CC(=O)OC1CCC2C3CCC4OC(=O)CCC4C3CCC12C (configuration not stated)	nt	i	i	nt	nt
Nc1ccc(Oc2ncccn2)cc1	28	i	i	i	i
Cc1ccc(/C(O)=C2/C(=O)C(=O)N(c3ccccn3)C2c2ccc([N+](=O)[O-])cc2)cc1 (configuration not stated)	i	i	i	i	i
